# Assay results published in PubChem BioAssay AID743172 (National Center for Advancing Translational Sciences (NCATS), 2013).
# Records with an inconclusive call do not appear. A number with no mark means an inactive call. The source made the active and inactive calls. Calls follow the shape of the dose curve; as a rule, active = well fitted activation curve with a large enough effect; inconclusive = small, poorly fitted or top-dose-only effect; inactive = no such curve, though single readings can be large or run the other way.
# Experiment: Extended Characterization of HPGD Inhibitors: PGE2 Assay in LNCaP Cells
# Conditions: PGE2 HTRF level, 16 h; series mostly up to 100 µM; PGE2 level, % of control (higher = increase): at the top concentration
SMILES,Potency,"PGE2 level, % of control (higher = increase) [%]"
Brc1cnc2nc(SCc3cccnc3)[nH]c2c1,7.03 µM (active),
COc1ccccc1-n1cnc2cc(C(=O)N3CCCCC3)ccc21,1.76 µM (active),
Cc1cc(-c2nnc3n2CCCCC3)c(C)n1-c1ccc(Cl)c(Cl)c1,0.352 µM (active),
Cc1cccc(-n2cnc3cc(C(=O)N4CCCC(C(F)(F)F)C4)ccc32)c1 (stereo unspecified),1.76 µM (active),
Clc1cccc(CSc2nc3ncc(Br)cc3[nH]2)c1,44.3 µM (active),
CC(C)(C)c1ccc(CSc2nc3ncc(Br)cc3[nH]2)cc1,35.2 µM (active),
Cc1cc(-c2nnc3n2CCCCC3)c(C)n1-c1ccc(C(F)(F)F)cc1,3.52 µM (active),
Cc1cccc(-n2cnc3cc(C(=O)N4CCCCCC4)ccc32)c1,1.76 µM (active),
O=C(c1ccc2c(c1)ncn2-c1ccccc1)N1CCCCC1,0.28 µM (active),
Cc1cccc(-n2cnc3cc(C(=O)N4CCC(C#N)CC4)ccc32)c1,,132
Cc1ccc(-n2c(C)cc(-c3nnc4n3CCCCC4)c2C)cc1,0.702 µM (active),
Cc1cccc(-n2cnc3cc(C(=O)N4CCCC4)ccc32)c1,55.8 µM (active),
Cc1cc(-c2nnc3n2CCCCC3)c(C)n1-c1ccc(F)cc1,3.52 µM (active),
O=[N+]([O-])c1ccccc1CSc1nc2ncc(Br)cc2[nH]1,0.352 µM (active),
O=[N+]([O-])c1cccc(CSc2nc3ncc(Br)cc3[nH]2)c1,,469
O=C(c1ccc2c(c1)ncn2-c1ccc(Cl)cc1)N1CCCCC1,0.884 µM (active),
